Experimental data taken from PubChem BioAssay (NCI).
Compounds without any hit were thinned out: in the full panel of roughly 83,000, 20% have a hit.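 Step 1: grow cells in 96-well plates. Step 2: add test compound at a single concentration. Step 3: incubate 48 h. Step 4: record percent growth.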 Active and inactive are the calls of the source. Rule for the calls: active = growth percent below 10; inactive = the rest.

Legend:
Experiment in all cases: NCI-60 one-dose screen, 48 h (100 = growth as untreated, 0 = no growth, -100 = all killed)
Details in all cases: 10 µM
SK-MEL-2 melanoma = system: SK-MEL-2 melanoma
EKVX NSCLC = system: EKVX NSCLC
SN12C renal = system: SN12C renal
UO-31 renal = system: UO-31 renal
TK-10 renal = system: TK-10 renal
ACHN renal = system: ACHN renal
CAKI-1 renal = system: CAKI-1 renal
A498 renal = system: A498 renal
MOLT-4 leukemia = system: MOLT-4 leukemia
SR leukemia = system: SR leukemia
RPMI-8226 leukemia = system: RPMI-8226 leukemia
OVCAR-5 ovarian = system: OVCAR-5 ovarian
OVCAR-4 ovarian = system: OVCAR-4 ovarian
SK-OV-3 ovarian = system: SK-OV-3 ovarian
IGROV1 ovarian = system: IGROV1 ovarian
OVCAR-3 ovarian = system: OVCAR-3 ovarian
HS 578T breast = system: HS 578T breast
NCI/ADR-RES ovarian = system: NCI/ADR-RES ovarian
CCRF-CEM leukemia = system: CCRF-CEM leukemia
OVCAR-8 ovarian = system: OVCAR-8 ovarian

Row | SMILES | growth (SK-MEL-2 melanoma) | growth (EKVX NSCLC) | growth (SN12C renal) | growth (UO-31 renal) | growth (TK-10 renal) | growth (ACHN renal) | growth (CAKI-1 renal) | growth (A498 renal) | growth (MOLT-4 leukemia) | growth (SR leukemia) | growth (RPMI-8226 leukemia) | growth (OVCAR-5 ovarian) | growth (OVCAR-4 ovarian) | growth (SK-OV-3 ovarian) | growth (IGROV1 ovarian) | growth (OVCAR-3 ovarian) | growth (HS 578T breast) | growth (NCI/ADR-RES ovarian) | growth (CCRF-CEM leukemia) | growth (OVCAR-8 ovarian)
1 | COc1cc(NS(C)(=O)=O)ccc1Nc1c2ccc(Cl)cc2nc2c(OC)cccc12 | -45.2% (active) | 70.4% (inactive) | -10.7% (active) | 5.23% (active) | -55.3% (active) | -46.4% (active) | -37% (active) | -8.95% (active) | -2.38% (active) | -16.5% (active) | -19.6% (active) | -11.9% (active) | 62.4% (inactive) | -5.68% (active) | 19.3% (inactive) | 22.4% (inactive) | 20.2% (inactive) | 25.8% (inactive) |  | 
2 | CCN(CC)CC(O)CNc1ccnc2cc(Cl)c(Cl)cc12 (stereo unspecified) | 108% (inactive) | 92% (inactive) | 79% (inactive) |  | 95.2% (inactive) | 98.4% (inactive) | 80.7% (inactive) | 98.7% (inactive) | 82.3% (inactive) | 28.4% (inactive) | 90.3% (inactive) |  | 85.9% (inactive) | 106% (inactive) | 91.1% (inactive) | 92.5% (inactive) | 103% (inactive) | 87.1% (inactive) | 94.9% (inactive) | 84.3% (inactive)
3 | COc1cc(-c2n/c(=C\c3c(O)[nH]c4ccccc34)cc3c2=Nc2ccccc2-3)cc(OC)c1OC | 35.6% (inactive) | 45.8% (inactive) | 34.3% (inactive) | 33.9% (inactive) | 57.9% (inactive) | 37.2% (inactive) | 29.5% (inactive) | -16.3% (active) | -13.5% (active) | 8.26% (active) | 25.5% (inactive) | 46.4% (inactive) | 26.8% (inactive) | -9.66% (active) | 44.3% (inactive) | -16.6% (active) | 3.83% (active) | 4.78% (active) |  | 11.3% (inactive)
4 | COc1ccc(-c2ccccc2)cc1C(=O)c1ccc(-c2ccccc2)cc1 | 58.9% (inactive) | 88.8% (inactive) | 96.6% (inactive) | 60.6% (inactive) | 88.3% (inactive) | 105% (inactive) | 52.2% (inactive) | 93.6% (inactive) | 65.9% (inactive) | 23.8% (inactive) |  | 87.8% (inactive) | 96.3% (inactive) | 76.6% (inactive) | 63.5% (inactive) | 60.9% (inactive) |  | 41.2% (inactive) |  | 93.1% (inactive)
5 | COc1c(C)c(C)c(OC)c2c1[nH]c(=O)c1c3cccnc3cn21 | 110% (inactive) | 100% (inactive) | 99.5% (inactive) | 91.2% (inactive) | 117% (inactive) | 114% (inactive) | 104% (inactive) | 120% (inactive) | 99.4% (inactive) | 94.8% (inactive) | 108% (inactive) | 122% (inactive) |  | 103% (inactive) |  |  |  | 110% (inactive) | 101% (inactive) | 111% (inactive)
6 | COc1cc(/C=C/C(=O)c2cc(-c3ccc(F)cc3)ccc2O)cc(OC)c1OC | 75.4% (inactive) | 53% (inactive) | 74.3% (inactive) | 53.1% (inactive) | 108% (inactive) | 76.8% (inactive) | 60.5% (inactive) | 81.8% (inactive) | 26.3% (inactive) | 49.9% (inactive) | 7.24% (active) | 97.5% (inactive) | 68.3% (inactive) |  | 84.1% (inactive) |  | 86% (inactive) | 72.1% (inactive) | -3.16% (active) | 66.7% (inactive)
7 | CC(=O)Nc1nc(C)c(C(=O)N/N=C/c2cccn2C)s1 | 43.6% (inactive) | 103% (inactive) | 94.5% (inactive) | 93.7% (inactive) |  | 107% (inactive) | 111% (inactive) | 89.6% (inactive) | 100% (inactive) | 107% (inactive) | 110% (inactive) | 110% (inactive) | 108% (inactive) | 141% (inactive) | -1.21% (active) | 105% (inactive) | 72.5% (inactive) | 96% (inactive) | 98.8% (inactive) | 101% (inactive)
8 | CCCCNC(=O)Oc1ccc(/C(=C(\C)c2ccc(OC)cc2)c2ccc(OCCN3CCCCC3)cc2)cc1 | 67.8% (inactive) | 68.3% (inactive) | 69.1% (inactive) | 11.2% (inactive) | 102% (inactive) |  | 60.3% (inactive) | 71% (inactive) | 20.1% (inactive) | -22.9% (active) | 29% (inactive) | 74.9% (inactive) | 64.8% (inactive) | 66.7% (inactive) | 64.7% (inactive) | 73.6% (inactive) |  | 68.2% (inactive) | 58.5% (inactive) | 
9 | Cn1c(N)c(N=Cc2ccccc2)c(=O)n(C)c1=O | 97.1% (inactive) | 100% (inactive) | 104% (inactive) | 81.5% (inactive) | 117% (inactive) | 104% (inactive) | 98% (inactive) | 116% (inactive) | 99.4% (inactive) | 96.2% (inactive) | 108% (inactive) | 133% (inactive) | 111% (inactive) |  | 106% (inactive) | 120% (inactive) | 100% (inactive) | 110% (inactive) |  | 110% (inactive)
10 | CC(=O)CS(C)(=O)=O | 103% (inactive) | 93.6% (inactive) | 105% (inactive) | 92.4% (inactive) | 103% (inactive) | 106% (inactive) | 101% (inactive) | 98.8% (inactive) | 106% (inactive) | 94.8% (inactive) | 105% (inactive) | 102% (inactive) | 112% (inactive) | 104% (inactive) | 108% (inactive) |  | 107% (inactive) | 109% (inactive) |  | 105% (inactive)
11 | Cc1ccc(S(=O)(=O)Oc2ccccc2-c2ccccc2)cc1 | 28.8% (inactive) | 46% (inactive) | 39.2% (inactive) |  | 45.5% (inactive) | 44.2% (inactive) | 14% (inactive) | 6.79% (active) | 20.7% (inactive) | 8.73% (active) | 34.4% (inactive) | 63.6% (inactive) | 60.7% (inactive) | 23% (inactive) | 35.6% (inactive) | -28.1% (active) | -21.5% (active) | -7.58% (active) | 18% (inactive) | 41.6% (inactive)
12 | CCOC(=O)c1c(O)c2cc(-c3ccccc3)nc(OCC)c2c(=O)n1C | 87.9% (inactive) | 96% (inactive) | 98.7% (inactive) |  | 123% (inactive) | 98.3% (inactive) | 97.3% (inactive) | 90.3% (inactive) | 107% (inactive) | 98% (inactive) | 39.2% (inactive) | 104% (inactive) | 90.1% (inactive) | 107% (inactive) | 69.8% (inactive) | 103% (inactive) | 93% (inactive) | 82.2% (inactive) | 56% (inactive) | 104% (inactive)
13 | O=[N+]([O-])c1ccc(-c2nc(-c3ccccc3)c(-c3ccccc3)n2-c2ccccc2)cc1 | -38.1% (active) | 34.8% (inactive) | 43.6% (inactive) | -6.05% (active) |  | 19% (inactive) | 48.1% (inactive) | 41.3% (inactive) | -44.6% (active) | 4.19% (active) | -20.3% (active) | 91.5% (inactive) | 24.7% (inactive) | 55.5% (inactive) | -29.1% (active) | 40.2% (inactive) | 20.5% (inactive) | 5.77% (active) | 1.03% (active) | 26.7% (inactive)
14 | COc1ccc(/C=C(\c2cc(OC)c(OC)c(OC)c2)c2nnc(-c3cccs3)o2)cc1 | 81.9% (inactive) | 78.6% (inactive) | 84.6% (inactive) | 89.3% (inactive) | 75.5% (inactive) | 75.3% (inactive) | 66.3% (inactive) | 71.4% (inactive) | 87.6% (inactive) | 78.3% (inactive) | 83.9% (inactive) | 99.4% (inactive) | 26.6% (inactive) | 62.7% (inactive) | 71.7% (inactive) | 82.6% (inactive) |  | 66.4% (inactive) |  | 47.6% (inactive)
15 | C/C(=N\NC(N)=S)C(C)(C)O | 98.5% (inactive) | 67.1% (inactive) | 87.1% (inactive) | 68.9% (inactive) | 126% (inactive) | 90.2% (inactive) | 89.6% (inactive) | 91.7% (inactive) | 44.9% (inactive) | 81.2% (inactive) | 74% (inactive) | 105% (inactive) | 66.6% (inactive) | 109% (inactive) | 22.4% (inactive) | 53.1% (inactive) | 97.1% (inactive) | 32.7% (inactive) |  | 55.3% (inactive)
16 | O=C(COc1ccc(Cl)cc1Cl)Oc1coc(CSc2nc3ccccc3s2)cc1=O | 94.5% (inactive) | 106% (inactive) | 92.3% (inactive) |  | 107% (inactive) | 101% (inactive) | 101% (inactive) | -21.3% (active) | 86.4% (inactive) | 98.6% (inactive) | 87% (inactive) | 116% (inactive) | 99.1% (inactive) | 102% (inactive) | 64.3% (inactive) | 114% (inactive) | -1.61% (active) | 104% (inactive) | 88.7% (inactive) | 21.3% (inactive)
